According to PubChem BioAssay:
The source made the active and inactive calls.

Assays:
[1] = E. coli DRC41 culture turbidity changes, primary screen, E. coli filamentation inducer project, strain DRC41, OD650, 48 h (AID 1152);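 also: E. coli MC1000 strain DRC41 lacking acrAB efflux pump and sulA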; settings: E. coli DRC41 (acrAB sulA), higher = more signal, called active from +8 up or from −8 down
[2] = small-molecule binders of probe aLefty1, primary screen, biochemical, small-molecule microarray, 635/667 nm fluorescence (AID 1153); settings: higher = more signal;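 also: score merges spot fluorescence with signal-to-noise ratio from the scanned slide images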
[3] = PSAC antagonists in infected red cells, primary screen, cell-based, P. falciparum Indochina, OD700, 1 h (AID 1154); settings: P. falciparum Indochina infected RBC osmotic lysis, higher = more signal, called active from +8 up or from −8 down
[4] = PSAC antagonists in infected red cells, primary screen, cell-based, P. falciparum Indochina, OD700, 2 h (AID 1155);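 also: lysis reports solute entry through the parasite surface anion channel PSAC; channel blockers reduce lysis of infected cells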; settings: P. falciparum Indochina infected erythrocytes, osmotic lysis OD700; higher = more signal, called active from +8 up or from −8 down
[5] = osmotic lysis modulators in infected erythrocytes, primary screen, PSAC antagonist project, cell-based, P. falciparum Indochina, OD700, 3 h (AID 1156); settings: higher = more signal, called active from +8 up or from −8 down
[6] = PSAC antagonists in infected red cells, primary screen, cell-based, P. falciparum Indochina, OD700, 18 h (AID 1157); settings: P. falciparum Indochina infected erythrocytes, osmotic lysis OD700, 18 h; higher = more signal, called active from +8 up or from −8 down
[7] = modulators of S6 phosphorylation in cells, primary screen, cell-based, A549, cytoblot, luminescence, serum-stimulated (AID 1158); settings: A549 phospho-S6 cytoblot, 5 h, higher = more signal;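 also: serum-stimulated A549 lung adenocarcinoma cells; signal is phosphorylated S6 detected by cytoblot immunostaining with HRP secondary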
[8] = molecular target: NADPH oxidase 2 (Homo sapiens) (UniProt P04839); assay: NOX2-dependent H2O2 signal modulators, primary screen, NOX inhibitor project, cell-based, HEK293-NOX2, PMA-stimulated, Amplex Red fluorescence (AID 1159); settings: 45 min, higher = more signal, called active from +8 up or from −8 down; also: test concentration not given here
Sequence of NADPH oxidase 2 (Homo sapiens) (P04839 whole entry, looked up): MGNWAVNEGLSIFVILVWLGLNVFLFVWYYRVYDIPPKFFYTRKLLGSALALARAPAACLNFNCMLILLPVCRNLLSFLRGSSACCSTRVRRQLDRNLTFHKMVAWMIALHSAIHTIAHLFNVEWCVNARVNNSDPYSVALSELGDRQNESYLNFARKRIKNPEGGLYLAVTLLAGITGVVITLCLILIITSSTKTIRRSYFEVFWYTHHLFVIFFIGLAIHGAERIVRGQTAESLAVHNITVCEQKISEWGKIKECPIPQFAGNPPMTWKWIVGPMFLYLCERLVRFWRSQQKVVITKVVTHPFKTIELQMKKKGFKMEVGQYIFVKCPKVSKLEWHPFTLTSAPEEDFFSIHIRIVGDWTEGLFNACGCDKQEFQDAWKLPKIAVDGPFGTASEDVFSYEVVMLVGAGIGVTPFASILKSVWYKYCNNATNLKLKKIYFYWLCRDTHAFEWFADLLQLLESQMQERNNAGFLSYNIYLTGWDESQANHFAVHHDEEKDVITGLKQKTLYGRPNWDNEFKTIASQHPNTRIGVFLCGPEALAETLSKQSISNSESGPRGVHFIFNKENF

[9] = molecular target: NADPH oxidase 4 (Homo sapiens) (UniProt Q9NPH5); assay: NOX4-dependent H2O2 signal modulators, primary screen, NOX inhibitor project, cell-based, HEK293-NOX4, tetracycline-induced, Amplex Red fluorescence (AID 1160); settings: 45 min, higher = more signal, called active from +8 up or from −8 down
Sequence of NADPH oxidase 4 (Homo sapiens) (Q9NPH5 whole entry, looked up): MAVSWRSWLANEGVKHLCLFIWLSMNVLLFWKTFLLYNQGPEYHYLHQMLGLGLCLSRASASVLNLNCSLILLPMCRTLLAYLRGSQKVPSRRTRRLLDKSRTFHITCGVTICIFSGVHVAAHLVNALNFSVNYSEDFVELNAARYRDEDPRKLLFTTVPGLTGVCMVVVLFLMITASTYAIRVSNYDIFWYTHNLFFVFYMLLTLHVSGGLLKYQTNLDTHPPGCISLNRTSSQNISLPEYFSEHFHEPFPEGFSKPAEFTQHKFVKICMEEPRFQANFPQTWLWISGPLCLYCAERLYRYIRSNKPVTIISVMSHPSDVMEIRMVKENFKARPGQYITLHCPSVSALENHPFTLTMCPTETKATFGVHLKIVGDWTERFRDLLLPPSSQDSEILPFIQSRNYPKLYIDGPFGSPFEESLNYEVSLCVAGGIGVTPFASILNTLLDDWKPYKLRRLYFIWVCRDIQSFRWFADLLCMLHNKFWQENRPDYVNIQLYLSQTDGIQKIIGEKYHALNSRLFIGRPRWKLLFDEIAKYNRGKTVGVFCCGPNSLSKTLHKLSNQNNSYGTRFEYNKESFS

[10] = molecular target: NADPH oxidase 5 (Homo sapiens) (UniProt Q96PH1); assay: NOX5-dependent H2O2 signal modulators, primary screen, NOX inhibitor project, cell-based, HEK293-NOX5, Amplex Red fluorescence (AID 1161); settings: HEK293-NOX5, ionomycin, 45 min, higher = more signal
Sequence of NADPH oxidase 5 (Homo sapiens) (Q96PH1 whole entry, looked up): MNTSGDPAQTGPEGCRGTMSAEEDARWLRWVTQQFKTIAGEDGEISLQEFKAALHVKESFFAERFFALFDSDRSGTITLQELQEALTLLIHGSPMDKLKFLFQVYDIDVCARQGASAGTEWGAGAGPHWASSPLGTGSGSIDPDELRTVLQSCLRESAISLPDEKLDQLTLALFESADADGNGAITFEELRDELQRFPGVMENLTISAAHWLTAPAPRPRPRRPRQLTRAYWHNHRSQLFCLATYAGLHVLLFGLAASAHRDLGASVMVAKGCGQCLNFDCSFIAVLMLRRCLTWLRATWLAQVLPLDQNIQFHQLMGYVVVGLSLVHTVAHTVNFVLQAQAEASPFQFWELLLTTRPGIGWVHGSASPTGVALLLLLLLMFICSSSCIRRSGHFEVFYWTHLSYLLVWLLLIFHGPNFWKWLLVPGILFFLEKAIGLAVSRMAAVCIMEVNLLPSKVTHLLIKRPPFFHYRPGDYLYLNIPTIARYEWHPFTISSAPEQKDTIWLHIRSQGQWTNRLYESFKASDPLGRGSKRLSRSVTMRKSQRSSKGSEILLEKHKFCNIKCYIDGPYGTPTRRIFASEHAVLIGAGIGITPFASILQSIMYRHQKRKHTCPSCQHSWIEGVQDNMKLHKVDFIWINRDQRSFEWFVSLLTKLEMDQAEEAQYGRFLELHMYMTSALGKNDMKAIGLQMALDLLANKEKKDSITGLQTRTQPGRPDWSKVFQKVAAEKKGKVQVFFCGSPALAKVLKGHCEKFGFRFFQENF

[11] = A549 cell viability effects, profiling panel, calcein-AM fluorescence, 48 h, basal (AID 1162); settings: higher = more signal; also: test concentration not given here
[12] = adipocyte viability effects, profiling panel, cell-based, 3T3-L1 adipocytes, calcein-AM fluorescence, 48 h, basal (AID 1163); settings: 3T3-L1 adipocytes viability, higher = more signal; also: test concentration not given here
[13] = HepG2 cell viability effects, profiling panel, calcein-AM fluorescence, 48 h, basal (AID 1164); settings: higher = more signal; also: test concentration not given here
[14] = MM1S cell viability effects, profiling panel, calcein-AM fluorescence, 48 h, basal (AID 1165); settings: higher = more signal;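 also: viability of MM1S multiple myeloma cells under basal unstimulated conditions; test concentration not given here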
[15] = basal RPMI8226 viability, no added stimulus, profiling panel, cell-based, calcein-AM fluorescence, 48 h, PK04 Diversity Set (AID 1166); settings: RPMI8226 myeloma viability, higher = more signal;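 also: cells grown under basal conditions without added stimulus; test concentration not given here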
[16] = basal HepG2 mitochondrial membrane potential changes, profiling panel, cell-based, JC-1 fluorescence, 24 h, 100 nL compound (AID 1167); settings: higher = more signal; also: test concentration not given here
[17] = basal 3T3-L1 adipocyte mitochondrial potential changes, profiling panel, cell-based, JC-1 fluorescence, 3T3-L1 adipocytes, 24 h, 100 nL compound (AID 1168); settings: JC-1 mitochondrial fluorescence, higher = more signal, called active from +8 up or from −8 down; also: test concentration not given here
[18] = basal RPMI8226 mitochondrial membrane potential changes, profiling panel, cell-based, JC-1 fluorescence, 24 h, 100 nL compound (AID 1169); settings: RPMI8226 myeloma, JC-1 mitochondrial potential fluorescence, higher = more signal; also: test concentration not given here
[19] = basal MM1S mitochondrial membrane potential changes, profiling panel, cell-based, JC-1 fluorescence, 24 h, 100 nL compound (AID 1170); settings: higher = more signal; also: test concentration not given here
[20] = A549 lung cancer cell viability effects, profiling panel, resazurin fluorescence, 24 h, PK04 Diversity Set (AID 1171); settings: higher = more signal, called active from +8 up or from −8 down; also: test concentration not given here

CC(C)C[C@@H]1NC(=O)[C@@H]2C[C@H](C(=O)NCCCC[N+](C)(C)C)[C@H](c3ccc(O)cc3)N2C1=O
z-score [1]: -0.04 (inactive)
composite z-score [2]: -0.0145
z-score [3]: 1.32 (inactive)
z-score [4]: 0.281 (inactive)
z-score [5]: -0.0501 (inactive)
z-score [6]: 0.449 (inactive)
z-score [7]: 0.145
z-score [8]: -2.33 (inactive)
z-score [9]: -1.4 (inactive)
z-score [10]: -2.19
z-score [11]: 0.127
z-score [12]: -0.302
z-score [13]: -0.698
z-score [14]: -0.104
z-score [15]: -0.427
z-score [16]: -0.65
z-score [17]: -0.341 (inactive)
z-score [18]: 0.496
z-score [19]: -0.548
z-score [20]: -1.18 (inactive)

CCCCN1CC=CC23O[C@@H]4C=CCOC(=O)[C@@H]4[C@H]2C(=O)N(CCO)[C@@H]3C1=O (stereo not given in full)
z-score [1]: -0.492 (inactive)
composite z-score [2]: 0.175
z-score [3]: -0.366 (inactive)
z-score [4]: 0.574 (inactive)
z-score [5]: 0.349 (inactive)
z-score [6]: 0.381 (inactive)
z-score [7]: -0.415
z-score [8]: 1.51 (inactive)
z-score [9]: 1.08 (inactive)
z-score [10]: 0.669
z-score [11]: 0.0738
z-score [12]: -0.426
z-score [13]: 0.442
z-score [14]: -1.05
z-score [15]: 0.342
z-score [16]: -0.454
z-score [17]: 0.302 (inactive)
z-score [18]: 0.837
z-score [19]: -0.209
z-score [20]: -0.437 (inactive)

CC(C)CNC(=O)[C@@H]1c2ccccc2C(=O)N(Cc2ccccc2)[C@H]1c1ccc(CO)cc1
z-score [1]: -0.603 (inactive)
composite z-score [2]: -0.106
z-score [3]: 1.49 (inactive)
z-score [4]: 0.294 (inactive)
z-score [5]: 2.44 (inactive)
z-score [6]: 0.769 (inactive)
z-score [7]: -0.316
z-score [8]: -0.638 (inactive)
z-score [9]: -1.24 (inactive)
z-score [10]: -3.17
z-score [11]: -0.412
z-score [12]: 0.175
z-score [13]: -0.345
z-score [14]: 0.0234
z-score [15]: 0.65
z-score [16]: 0.508
z-score [17]: -0.526 (inactive)
z-score [18]: 0.146
z-score [19]: -0.139
z-score [20]: 0.678 (inactive)

C=C(CCCC)C(=O)CC[C@H](OC(C)=O)c1ccccc1OCCO
z-score [1]: 0.0371 (inactive)
composite z-score [2]: 0.149
z-score [3]: 5.66 (inactive)
z-score [4]: -0.686 (inactive)
z-score [5]: 2.15 (inactive)
z-score [6]: -1.83 (inactive)
z-score [7]: 1.68
z-score [8]: -1.56 (inactive)
z-score [9]: -0.397 (inactive)
z-score [10]: -2.19
z-score [11]: -0.655
z-score [12]: 1.66
z-score [13]: -0.713
z-score [14]: -3.29
z-score [15]: -2.91
z-score [16]: 0.103
z-score [17]: 0.98 (inactive)
z-score [18]: -0.706
z-score [19]: 0.346
z-score [20]: -1.24 (inactive)

C=CCOC(=O)[C@H]1[C@@H]2C(=O)O[C@@H](c3ccccc3)[C@@H](c3ccccc3)N2[C@@H](c2ccc(OCCOC(=O)[C@@H]3C[C@@H]4C(=O)N[C@@H](Cc5ccccc5)C(=O)N4[C@@H]3c3ccc(O)cc3)cc2)[C@]12C(=O)Nc1ccccc12
z-score [1]: -0.126 (inactive)
composite z-score [2]: -0.0235
z-score [3]: 2.33 (inactive)
z-score [4]: 0.776 (inactive)
z-score [5]: 1.28 (inactive)
z-score [6]: 0.914 (inactive)
z-score [7]: 0.896
z-score [8]: 1.48 (inactive)
z-score [9]: 1.14 (inactive)
z-score [10]: 2.13
z-score [11]: 0.137
z-score [12]: -0.156
z-score [13]: -0.338
z-score [14]: -1.31
z-score [15]: 0.0712
z-score [16]: -1.37
z-score [17]: -0.262 (inactive)
z-score [18]: -0.616
z-score [19]: -1.02
z-score [20]: 0.0598 (inactive)

C/C=C/CN(C(=O)C#Cc1ccccc1)[C@H](CO[Si](C)(C)C(C)(C)C)c1ccccc1
z-score [1]: 2.64 (inactive)
composite z-score [2]: -0.324
z-score [3]: 0.567 (inactive)
z-score [4]: -0.912 (inactive)
z-score [5]: -0.509 (inactive)
z-score [6]: -1.83 (inactive)
z-score [7]: 1.52
z-score [8]: 0.405 (inactive)
z-score [9]: 0.123 (inactive)
z-score [10]: -0.373
z-score [11]: -0.21
z-score [12]: 1.45
z-score [13]: -0.488
z-score [14]: -2.38
z-score [15]: -3.4
z-score [16]: 2.31
z-score [17]: 1.37 (inactive)
z-score [18]: -0.522
z-score [19]: -0.0851
z-score [20]: 0.365 (inactive)

[N-]=[N+]=NCc1ccccc1C[C@]1(C(=O)NCc2ccccc2)N=C(c2ccc(OCCCO)cc2)O[C@H]1c1ccccc1CN=[N+]=[N-]
z-score [1]: 1.76 (inactive)
composite z-score [2]: 1.09
z-score [3]: 18.7 (active)
z-score [4]: 5.01 (inactive)
z-score [5]: 2.53 (inactive)
z-score [6]: 0.936 (inactive)
z-score [7]: 2.34
z-score [8]: -1.09 (inactive)
z-score [9]: 0.145 (inactive)
z-score [10]: 0.094
z-score [11]: -1.42
z-score [12]: 2.15
z-score [13]: -0.955
z-score [14]: -1.23
z-score [15]: -1.69
z-score [16]: 0.247
z-score [17]: -0.158 (inactive)
z-score [18]: -0.899
z-score [19]: -0.214
z-score [20]: -1.09 (inactive)

COC(=O)[C@@]1(Cc2ccc(F)cc2)[C@H]2c3cc(C(=O)N4CCCC4)n(CCO)c3C[C@H]2CN1C(=O)c1ccccc1
z-score [1]: -1.56 (inactive)
composite z-score [2]: -0.193
z-score [3]: 2.59 (inactive)
z-score [4]: 0.279 (inactive)
z-score [5]: 1.48 (inactive)
z-score [6]: 0.716 (inactive)
z-score [7]: 0.871
z-score [8]: 0.54 (inactive)
z-score [9]: 2 (inactive)
z-score [10]: 0.15
z-score [11]: 0.448
z-score [12]: -0.35
z-score [13]: -0.885
z-score [14]: 0.309
z-score [15]: -0.929
z-score [16]: 1.04
z-score [17]: 0.379 (inactive)
z-score [18]: -0.249
z-score [19]: -0.996
z-score [20]: 0.11 (inactive)

COc1ccc([Si](C)(C)[C@H]2[C@H](CCn3cc([C@H](O)c4ccccc4)nn3)O[C@@]3(C(=O)N(C)c4c(Br)cc(C)cc43)[C@@H]2C)cc1
z-score [1]: 0.45 (inactive)
composite z-score [2]: -0.196
z-score [3]: 5.6 (inactive)
z-score [4]: 1.59 (inactive)
z-score [5]: 1.25 (inactive)
z-score [6]: 1.11 (inactive)
z-score [7]: -0.108
z-score [8]: 0.276 (inactive)
z-score [9]: 0.825 (inactive)
z-score [10]: 0.37
z-score [11]: -1.94
z-score [12]: 1.69
z-score [13]: -4.58
z-score [14]: -2.48
z-score [15]: -4.31
z-score [16]: -0.281
z-score [17]: -0.162 (inactive)
z-score [18]: -1
z-score [19]: 0.212
z-score [20]: -2.66 (inactive)
